# Measurements reported in PubChem BioAssay.
# Several values for one entry are separate records, joined by “and”; a condition that tells them apart may be missing. Identical values can stand only once. Activity calls are given as the source filed them.
# What was measured:
# [1] = small molecules captured by biotinylated probe aFSTL3 – biochemical, small-molecule microarray, fluorescence 635/667, stem cell growth factor project, primary screen (AID 1064); details: higher = more signal;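 also: measures binding of the biotinylated anti-FSTL3 antibody to printed compounds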
# [2] = binders from COS7 lysate, DM2A8 probe, primary screen, torsin A project, cell lysate, small-molecule microarray, fluorescence 635/667 (AID 1065); details: higher = more signal, COS7 lysate expressing mutant human TOR1A
# [3] = small molecules captured by biotinylated probe aFGF2 – biochemical, small-molecule microarray, fluorescence 635/667, stem cell growth factor project, primary screen (AID 1067); details: higher = more signal;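 also: measures binding of biotinylated aFGF2 protein to printed compounds on slides; z-score merges feature fluorescence and signal-to-noise across triplicate slides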
# [4] = small molecules captured by biotinylated probe aFGF10 – biochemical, small-molecule microarray, fluorescence 635/667, stem cell growth factor project, primary screen (AID 1071); details: higher = more signal;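 also: score merges 667 nm spot intensity and signal to noise from triplicate slides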
# [5] = target: Neurogenic locus notch homolog protein 2 (Homo sapiens) (UniProt Q04721); test: small molecules binding Notch2 protein – biochemical, small-molecule microarray, 635 nm fluorescence, stem cell growth factors, primary screen (AID 1073); details: higher = more signal
# [6] = target: Pro-neuregulin-1, membrane-bound isoform (Homo sapiens) (UniProt Q02297); test: small molecules binding neuregulin-1 protein – biochemical, small-molecule microarray, fluorescence 635/667, psychiatric disease protein project, primary screen (AID 1075); details: NRG1 binding, 635 nm fluorescence, higher = more signal;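 also: score combines 667 nm spot fluorescence with signal to noise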
# Pro-neuregulin-1, membrane-bound isoform (Homo sapiens), sequence (Q02297 whole entry, looked up, the tested form may be a part, canonical isoform): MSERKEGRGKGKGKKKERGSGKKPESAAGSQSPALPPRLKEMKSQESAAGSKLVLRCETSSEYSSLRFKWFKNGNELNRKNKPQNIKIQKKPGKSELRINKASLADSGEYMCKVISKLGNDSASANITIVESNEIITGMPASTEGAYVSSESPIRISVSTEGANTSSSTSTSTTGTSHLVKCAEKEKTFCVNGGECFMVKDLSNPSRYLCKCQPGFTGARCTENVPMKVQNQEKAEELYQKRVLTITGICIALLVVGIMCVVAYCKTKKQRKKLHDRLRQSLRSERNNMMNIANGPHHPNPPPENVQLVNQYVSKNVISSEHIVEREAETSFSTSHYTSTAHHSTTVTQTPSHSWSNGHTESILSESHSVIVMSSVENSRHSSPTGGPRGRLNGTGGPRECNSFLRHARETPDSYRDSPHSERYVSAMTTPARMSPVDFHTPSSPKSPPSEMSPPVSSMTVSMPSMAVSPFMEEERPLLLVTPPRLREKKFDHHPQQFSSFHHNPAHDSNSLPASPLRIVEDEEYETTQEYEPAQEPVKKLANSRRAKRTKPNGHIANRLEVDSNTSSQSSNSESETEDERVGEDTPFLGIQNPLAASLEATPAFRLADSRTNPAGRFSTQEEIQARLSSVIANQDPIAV
# [7] = test system: Neuregulin-1 EGF-like domain; test: small molecules binding NRG1 EGF domain – biochemical, small-molecule microarray, 635 nm fluorescence, primary screen (AID 1081); details: higher = more signal;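 also: binding of the protein to compounds printed on small-molecule microarray slides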
# [8] = FRG1 expression reporter modulators in myotubes – cell-based, C2C12 myotubes, firefly/Renilla luciferase, luminescence, FRG1 inhibition for FSHD, primary screen (AID 1084); details: FRG1 promoter luciferase, higher = more signal, called active from +8 up or from −8 down
# [9] = small molecules captured by biotinylated probe aFST – biochemical, small-molecule microarray, fluorescence 635/667, stem cell growth factor project, primary screen (AID 1086); details: higher = more signal;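 also: score merges 667 nm fluorescence with signal-to-noise of each printed compound spot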
# [10] = binders of probe aHhip on microarray, primary screen, stem cell growth factor project, biochemical, small-molecule microarray, fluorescence 635/667 (AID 1087); details: higher = more signal;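 also: score merges spot fluorescence at 667nm with spot signal to noise ratio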
# [11] = test system: PRMT1 (protein arginine N-methyltransferase 1); test: small molecules binding arginine methyltransferase PRMT1 – biochemical, small-molecule microarray, 635 nm fluorescence, primary screen (AID 1088); details: higher = more signal;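 also: binding of Prmt1 protein to compounds spotted on small-molecule microarray slides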
# [12] = growth effects on S. cerevisiae YJM789 – YJM789 clinical isolate, OD600, 24 h, basal, primary screen (AID 1089); details: higher = more signal, called active from +8 up or from −8 down;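 also: growth of clinical yeast isolate S. cerevisiae YJM 789 seeded 1000 cells per well; test concentration not given here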
# [13] = S. pombe growth modifiers, basal conditions – strain 972, OD600, 24 h, no modulator, primary screen (AID 1090);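 also: basal condition with compound alone and no growth modifier present; test concentration not given here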; details: S. pombe 972 growth, higher = more signal, called active from +8 up or from −8 down
# [14] = budding yeast growth modifiers under rapamycin – strain BY4716, OD600, 96 h, primary screen (AID 1091); also: test concentration not given here; details: S. cerevisiae BY4716 + rapamycin, higher = more signal, called active from +8 up or from −8 down
# [15] = target: Torsin-1A-interacting protein 2 (Homo sapiens) (UniProt Q8NFQ8); test: small molecules binding lysate-expressed LULL1 – cell lysate, human LULL1 lysate, 635/667 nm fluorescence, primary screen (AID 1092); details: small-molecule microarray, hLULL1 lysate binding, 635 nm fluorescence; higher = more signal;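 also: probe is lysate of COS7 cells overexpressing human LULL1; score merges per-feature 667 nm fluorescence with signal-to-noise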
# Torsin-1A-interacting protein 2 (Homo sapiens), sequence (Q8NFQ8 whole entry, looked up): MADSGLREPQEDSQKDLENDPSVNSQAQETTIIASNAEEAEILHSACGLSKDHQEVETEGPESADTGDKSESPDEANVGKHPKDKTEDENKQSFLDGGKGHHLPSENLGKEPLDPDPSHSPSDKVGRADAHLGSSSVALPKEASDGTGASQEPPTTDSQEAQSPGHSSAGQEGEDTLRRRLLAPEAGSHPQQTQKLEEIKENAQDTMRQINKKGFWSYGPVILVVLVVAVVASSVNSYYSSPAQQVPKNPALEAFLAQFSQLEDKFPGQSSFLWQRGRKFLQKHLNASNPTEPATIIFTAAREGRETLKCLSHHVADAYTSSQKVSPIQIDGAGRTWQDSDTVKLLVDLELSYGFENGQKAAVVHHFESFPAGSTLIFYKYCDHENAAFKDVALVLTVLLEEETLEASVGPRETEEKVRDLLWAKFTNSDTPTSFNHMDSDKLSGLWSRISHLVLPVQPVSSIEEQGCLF
# [16] = optical density change of DRC41 E. coli – strain DRC41, OD650, 24 h, E. coli filamentation project, primary screen (AID 1093);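 also: MC1000 strain lacking acrAB efflux and sulA so SOS filamentation is blocked; test concentration not given here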; details: E. coli DRC41 growth, higher = more signal, called active from +8 up or from −8 down
# [17] = probe aLefty2 binding to arrayed compounds – biochemical, biotinylated probe, 635/667 nm fluorescence, primary screen (AID 1094); details: small-molecule microarray, higher = more signal;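 also: score merges spot fluorescence near 667 nm with spot signal-to-noise ratio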
# [18] = test system: Noggin (protein binding on small-molecule microarray); test: small molecules binding Noggin protein – biochemical, 635/667 nm fluorescence, primary screen (AID 1095); details: 635 nm fluorescence, higher = more signal;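 also: score merges 667 nm feature fluorescence with signal to noise over triplicate slides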
# [19] = target: Neurogenic locus notch homolog protein 3 (Homo sapiens) (UniProt Q9UM47); test: small molecules binding NOTCH3 protein – biochemical, 635/667 nm fluorescence, primary screen (AID 1096); details: small-molecule microarray, 635 nm fluorescence, higher = more signal
# Neurogenic locus notch homolog protein 3 (Homo sapiens), sequence (Q9UM47 whole entry, looked up): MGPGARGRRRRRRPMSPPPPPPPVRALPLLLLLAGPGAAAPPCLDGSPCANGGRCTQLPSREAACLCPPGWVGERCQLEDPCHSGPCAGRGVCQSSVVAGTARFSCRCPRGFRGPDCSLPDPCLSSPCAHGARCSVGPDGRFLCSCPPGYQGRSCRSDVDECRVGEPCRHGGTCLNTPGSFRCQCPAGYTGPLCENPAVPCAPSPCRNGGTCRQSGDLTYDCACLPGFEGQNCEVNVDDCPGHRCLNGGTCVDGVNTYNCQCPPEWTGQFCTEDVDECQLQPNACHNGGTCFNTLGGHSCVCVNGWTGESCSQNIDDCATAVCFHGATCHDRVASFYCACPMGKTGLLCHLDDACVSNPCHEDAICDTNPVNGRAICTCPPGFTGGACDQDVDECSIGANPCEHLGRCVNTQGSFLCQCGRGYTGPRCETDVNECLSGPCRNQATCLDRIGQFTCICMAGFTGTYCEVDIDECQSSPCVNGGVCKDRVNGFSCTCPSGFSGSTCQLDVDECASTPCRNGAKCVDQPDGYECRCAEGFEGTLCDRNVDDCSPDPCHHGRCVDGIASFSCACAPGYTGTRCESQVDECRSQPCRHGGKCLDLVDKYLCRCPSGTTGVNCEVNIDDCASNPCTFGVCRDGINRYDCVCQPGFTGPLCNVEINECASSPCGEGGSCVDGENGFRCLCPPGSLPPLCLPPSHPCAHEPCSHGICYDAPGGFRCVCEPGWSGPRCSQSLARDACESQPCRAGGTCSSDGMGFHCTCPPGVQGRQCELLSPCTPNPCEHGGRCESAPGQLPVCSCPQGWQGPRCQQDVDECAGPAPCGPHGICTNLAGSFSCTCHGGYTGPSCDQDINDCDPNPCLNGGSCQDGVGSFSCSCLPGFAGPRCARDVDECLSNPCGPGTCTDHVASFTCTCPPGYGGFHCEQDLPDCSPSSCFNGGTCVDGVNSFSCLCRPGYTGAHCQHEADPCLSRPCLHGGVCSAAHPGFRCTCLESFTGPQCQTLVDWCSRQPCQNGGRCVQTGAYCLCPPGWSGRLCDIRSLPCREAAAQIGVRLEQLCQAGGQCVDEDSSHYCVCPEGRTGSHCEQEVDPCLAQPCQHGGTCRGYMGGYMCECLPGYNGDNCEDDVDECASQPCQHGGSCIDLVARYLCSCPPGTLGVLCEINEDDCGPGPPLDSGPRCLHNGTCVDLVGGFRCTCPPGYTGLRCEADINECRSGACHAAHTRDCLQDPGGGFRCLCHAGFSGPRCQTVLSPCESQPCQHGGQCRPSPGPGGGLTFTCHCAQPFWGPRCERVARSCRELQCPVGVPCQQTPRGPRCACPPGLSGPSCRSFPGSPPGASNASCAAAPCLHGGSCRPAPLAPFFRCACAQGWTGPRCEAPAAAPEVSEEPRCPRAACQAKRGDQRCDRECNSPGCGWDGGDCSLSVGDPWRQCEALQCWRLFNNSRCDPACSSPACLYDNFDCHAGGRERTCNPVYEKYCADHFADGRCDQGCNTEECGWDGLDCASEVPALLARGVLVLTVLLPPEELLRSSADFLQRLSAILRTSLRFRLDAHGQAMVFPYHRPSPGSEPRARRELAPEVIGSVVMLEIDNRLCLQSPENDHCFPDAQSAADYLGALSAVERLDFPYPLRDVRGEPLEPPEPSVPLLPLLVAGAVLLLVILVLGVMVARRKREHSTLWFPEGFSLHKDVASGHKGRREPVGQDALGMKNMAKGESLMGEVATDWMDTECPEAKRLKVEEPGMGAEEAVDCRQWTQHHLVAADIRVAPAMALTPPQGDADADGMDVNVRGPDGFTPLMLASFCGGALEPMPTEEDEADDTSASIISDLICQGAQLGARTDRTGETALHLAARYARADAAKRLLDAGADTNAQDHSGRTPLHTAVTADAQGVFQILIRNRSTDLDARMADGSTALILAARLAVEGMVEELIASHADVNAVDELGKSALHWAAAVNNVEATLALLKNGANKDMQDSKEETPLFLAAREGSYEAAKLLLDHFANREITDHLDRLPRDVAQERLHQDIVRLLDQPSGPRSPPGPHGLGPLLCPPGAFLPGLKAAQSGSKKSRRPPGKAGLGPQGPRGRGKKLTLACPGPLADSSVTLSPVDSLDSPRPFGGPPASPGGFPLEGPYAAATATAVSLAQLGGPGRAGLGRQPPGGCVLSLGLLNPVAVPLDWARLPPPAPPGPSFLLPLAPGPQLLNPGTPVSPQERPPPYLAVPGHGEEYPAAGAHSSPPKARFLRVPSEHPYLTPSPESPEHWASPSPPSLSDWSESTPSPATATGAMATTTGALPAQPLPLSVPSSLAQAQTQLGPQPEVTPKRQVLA
# [20] = probe aEGFR binding to arrayed compounds – biochemical, biotinylated probe, 635/667 nm fluorescence, primary screen (AID 1097); details: small-molecule microarray, higher = more signal;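 also: probe is a biotinylated anti-EGFR antibody binding compounds printed on slides; score combines fluorescence near 667 nm and signal to noise of each spot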
SMILES,composite z-score [1],composite z-score [2],composite z-score [3],composite z-score [4],composite z-score [5],composite z-score [6],composite z-score [7],z-score [8],composite z-score [9],composite z-score [10],composite z-score [11],z-score [12],z-score [13],z-score [14],composite z-score [15],z-score [16],composite z-score [17],composite z-score [18],composite z-score [19],composite z-score [20]
C=C[C@@H](C)[C@H](O)c1ccc(O)c2ccccc12,-0.0835 and 0.0226,0.0628 and -0.136,-0.182 and -0.24,-0.455 and -0.788,-0.889 and -2.07,-0.0351 and -0.653,-0.728 and -0.279,-0.431 (inactive) and 0.2 (inactive),-0.938 and -1.14,0.0373 and -0.261,0.849 and -0.813,-0.647 (inactive) and -0.84 (inactive),-7.96 (inactive) and -7.6 (inactive),3.63 (inactive) and 2.2 (inactive),1.26 and 0.149,1.32 (inactive) and 0.1 (inactive),-0.254 and -0.233,0.753 and -0.896,-0.0801 and -1.72,-0.244 and -0.399
COC(=O)C1=C(C)N(Cc2ccccc2)[C@]23O[C@](C(=O)OC)(C(=O)N2[C@@H]1c1ccccc1)[C@@H](C(=O)OC)[C@H]3C(=O)OC,0.202 and -0.441,-0.295 and -0.1,-0.112 and -0.0712,-0.204 and 0.255,-0.481 and 0.25,0.943 and -0.386,0.393 and 0.208,-0.125 (inactive) and -0.101 (inactive),-0.243 and -0.0583,-0.137 and -0.189,-0.584 and 0.5,0.464 (inactive) and 0.457 (inactive),-0.0252 (inactive) and -0.671 (inactive),0.667 (inactive) and 0.334 (inactive),0.19 and 0.0032,0.305 (inactive) and 0.28 (inactive),-0.277 and -0.259,-0.803 and 0.77,-1.21 and 0.287,-0.173 and -0.115
COc1ccc(COC(=O)NN=C2C[C@@H](O)[C@@H](O)[C@@H]3[C@@H]4C(=O)N(C(C)(C)C)C(=O)[C@@H]4CC[C@H]23)cc1,-0.494,0.602,-0.0439,0.799,0.29,1.46,1.13,-1.03 (inactive),0.0715,-0.13,1.28,-1.76 (inactive),-1.05 (inactive),-0.715 (inactive),2.14,-0.0531 (inactive),-0.277,0.468,0.469,-0.132
COC(=O)[C@@]1(Cc2ccccc2)[C@H]2c3cc(C(=O)N(C)C)n(Cc4ccc(C)c(F)c4F)c3C[C@H]2CN1C(=O)c1ccccc1,1 and 0.986,-0.481 and 0.787,0.162 and 0.639,0.384 and 0.451,1.5 and 1.71,1.39 and 1.48,1.39 and 1.12,3.35 (inactive) and -0.497 (inactive),0.705 and 2.39,0.176 and 0.567,-0.325 and 1.23,-0.542 (inactive) and -0.0959 (inactive),-0.991 (inactive) and 1.01 (inactive),-0.447 (inactive) and 1.48 (inactive),3.44 and 3.67,-0.359 (inactive) and -0.543 (inactive),0.378 and 0.513,-0.566 and 0.645,0.636 and 1.06,0.168 and 0.646
